This is one part of a sample in which hits are shown more often than they occur.
Eya2 inh = Eya2 (human) phosphatase inhibition. O00167. recombinant Eya2, OMFP fluorescence dephosphorylation (OMFP is methylfluorescein phosphate). Potency, µM (series often up to 76.9 µM), inactives show at the top dose activity, negative = inhibition, hits mostly inhibitors. 330,000 tested, 0.006% active; note: % is set by controls: 0 for no effect and ±100 for the full control effect
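Eya2 protein (added as 0.2 uM solution) was preincubated with compound for 10 min at ambient temperature in 50 mM HEPES pH 7.5, 50 mM NaCl, 5 uM MgCl2, 0.05% BSA, 1 mM DTT. OMFP (added at 50 uM) then reacted 10 min; fluorescence read at 485/525 nm.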
GALK inh = inhibitors of human galactokinase. 270,000 tested, 0.007% active. P51570. Purified GALK, Kinase-Glo residual ATP luminescence. Potency, µM (top dose mostly 57.5 µM), for inactives: at the top dose activity change, negative = inhibition, usual class: inhibitors; note: % is set by controls: 0 for no effect and ±100 for the full control effect
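The enzyme phosphorylates galactose (100 uM) using ATP (35 uM); inhibition is detected as higher residual ATP, quantified by bioluminescence after 1 h reaction at room temperature, pH 8.0.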
ClpP mod = qHTS Assay for Activators of ClpP; purified B. subtilis ClpP, FRET peptide cleavage, 20 min; Potency, µM (doses to about 57.5 µM), for the others: top-dose activity change, negative = active; 340,000 tested, 1.9% active; active = well fitted falling curve with a large enough effect; inconclusive = small, poorly fitted or top-dose-only effect; inactive = no such curve, though single readings can be large or run the other way; note: the source files actives as falling curves though it sought activators and does not explain the sign; nearly all actives have a fitted effect of over 65% in size
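Purified B. subtilis ClpP, 10 microg/mL final in Tris/HCl pH8 with KCl, BSA, glycerol and Tween-20, cleaved an Abz/nitrotyrosine-quenched decapeptide. Fluorescence (ex 320, em 430) was read at 0 and 20 min at room temperature. Delta was normalized to 5.8 microM ADEP and DMSO/no-enzyme controls.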
USP2a block = inhibitors of human ubiquitin-specific protease USP2a; 330,000 tested, 0.01% active; O75604; Potency, µM (series often up to 38.3 µM), for the others: at the top dose activity change, negative = inhibition, hits mostly inhibitors; USP2 core, Ub-CHOP2 coupled fluorogenic reporter, 485/531;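 note: plate controls were DMSO wells for no effect and full inhibition by NEM control for full effect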
Target sequence (O75604 whole entry, looked up): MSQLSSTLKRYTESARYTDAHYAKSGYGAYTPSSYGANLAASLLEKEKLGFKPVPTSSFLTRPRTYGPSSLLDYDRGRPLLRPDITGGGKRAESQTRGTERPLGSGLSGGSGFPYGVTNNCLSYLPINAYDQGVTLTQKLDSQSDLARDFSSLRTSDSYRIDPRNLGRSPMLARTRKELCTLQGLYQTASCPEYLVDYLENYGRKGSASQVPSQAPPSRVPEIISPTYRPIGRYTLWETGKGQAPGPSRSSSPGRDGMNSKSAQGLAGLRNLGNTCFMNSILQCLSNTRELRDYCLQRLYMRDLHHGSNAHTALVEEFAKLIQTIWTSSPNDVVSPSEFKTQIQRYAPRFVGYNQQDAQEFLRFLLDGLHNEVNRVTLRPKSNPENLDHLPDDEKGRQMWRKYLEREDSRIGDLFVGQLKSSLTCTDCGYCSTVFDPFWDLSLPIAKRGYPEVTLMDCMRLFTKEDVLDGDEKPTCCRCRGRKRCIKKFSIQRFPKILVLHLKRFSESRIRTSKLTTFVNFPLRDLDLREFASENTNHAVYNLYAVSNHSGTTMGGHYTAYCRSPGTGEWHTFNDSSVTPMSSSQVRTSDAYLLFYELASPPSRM
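Cell-free coupled assay: 10nM USP2 core preincubated 30min RT with compound in Tris-HCl pH 8.0/CaCl2/CHAPS buffer, then 25nM Ub-CHOP2 and 25nM reporter substrate; fluorescence (Ex 485/Em 531) read after 60min RT, normalized to NEM inhibition, concentration-response curves fitted.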
Starred values were filed as active, the others as inactive. Unless noted, calls come from the whole dose curve; as a rule, active = well fitted inhibition curve with a large enough effect; inconclusive = small, poorly fitted or top-dose-only effect, or effect the other way; inactive = flat fitted curve, though single readings scatter. Potency is the fitted concentration of half-maximal effect.

Screening COc1cc(COc2ccc3c(C)c(Cc4ccccc4)c(=O)oc3c2C)cc(OC)c1OC returned Eya2 inh 0.1%, GALK inh 3.4%, ClpP mod 15.8µM* and USP2a block -0.5%.
CCOc1ccc(-c2ccc3nnc(SCC(=O)NCC4CCCO4)n3n2)cc1 (stereo not given) was read as Eya2 inh -14.0%, ClpP mod 31.6µM* and USP2a block 1.5%.
For NNC(=O)c1csc(Cc2c(Cl)sc3ccc(Cl)cc23)n1 the results were Eya2 inh 7.5%, GALK inh -0.7% and USP2a block 2.6%.
Screening Cc1nc2ccccc2n1/C(=N/S(=O)(=O)c1ccc(Br)cc1)c1ccccc1 returned Eya2 inh -10.4%, GALK inh -3.0% and USP2a block -2.0%.
Screening O=C(CCN1CCN(C(c2ccccc2)c2ccccc2)CC1)N/N=C/c1ccc(O)cc1O returned Eya2 inh -0.9%, GALK inh -3.2%, ClpP mod -4.2% and USP2a block -2.2%.
`O=C(O)CCC(=O)Nc1ccccc1C(=O)NCCc1ccccc1` gave Eya2 inh -1.9%, GALK inh 0.9%, ClpP mod 14.1µM* and USP2a block 2.9%.
Screening CCCc1nc2oc(C(=O)OCC)c(N)c2c2c1COC(C)(C)C2 returned Eya2 inh 18.8%, GALK inh 1.9%, ClpP mod 14.1µM* and USP2a block -1.8%.
`NS(=O)(=O)c1ccc(CCNC(=O)C2CCN(S(=O)(=O)c3cccc4cccnc34)CC2)cc1` gave Eya2 inh 1.9%, GALK inh -0.2%, ClpP mod -1.7% and USP2a block 0.3%.
For CN(C)c1ccc(C2NC(=O)c3ccccc3N2)cc1 (stereo not given) the results were Eya2 inh 4.9%, GALK inh 0.0%, ClpP mod 38.3% and USP2a block -1.1%.
CN(C)c1nc(-c2ccccc2)cc(C(F)(F)F)c1C#N was read as Eya2 inh -22.8%, GALK inh 1.0%, ClpP mod 31.6µM* and USP2a block -0.1%.
Screening N#Cc1c(C(F)(F)F)cc(-c2ccco2)nc1SCc1ccncc1 returned Eya2 inh 3.4%, GALK inh -3.2%, ClpP mod 25.1µM* and USP2a block 1.0%.
Cc1cc(C)c2oc(-c3cccc(N)c3)nc2c1 was read as Eya2 inh -0.1%, GALK inh 2.7%, ClpP mod 4.1% and USP2a block -2.1%.
COC(=O)c1c(-c2ccc(C)cc2)csc1NC(=O)C1CC=CCC1C(=O)O (stereo not given) was read as Eya2 inh -2.8%, GALK inh 2.0%, ClpP mod 15.8µM* and USP2a block -1.9%.
Screening Nc1ccc(C(=O)Nc2cccc3ncccc23)cc1 returned Eya2 inh 0.4%, GALK inh 6.0%, ClpP mod -4.1% and USP2a block 1.6%.
For CCOC(=O)c1cc2cc(OC)ccc2nc1C the results were Eya2 inh -0.1%, GALK inh 1.7%, ClpP mod 31.6µM* and USP2a block 1.4%.
`N#C/C(=C\c1c(Cl)cccc1Cl)c1nc2ccccc2o1` gave Eya2 inh 10.2%, GALK inh -1.0%, ClpP mod 3.98µM* and USP2a block 3.7%.
CCN(CC)CCNC(=O)c1cn(-c2ccccc2)nc1-c1cccs1 was read as Eya2 inh 9.7%, GALK inh 0.7%, ClpP mod -5.2% and USP2a block 0.1%.
C=CCNc1ncnc2ccccc12 was read as Eya2 inh -5.9%, GALK inh -4.2%, ClpP mod -5.0% and USP2a block -1.2%.
Screening Cc1cccc(Cc2c(C)nc3c(C(=O)NCc4ccco4)cnn3c2C)c1 returned Eya2 inh -24.1%, GALK inh 0.2%, ClpP mod 31.6µM* and USP2a block -3.3%.
`C[C@@H]1CCCCO[C@H](CN(C)C(=O)Nc2cccc3ccccc23)[C@@H](C)CN([C@H](C)CO)C(=O)c2cc(N(C)C)ccc2O1` gave ClpP mod -14.0%.
NC(=O)C1=CN(Cc2ccc(Cl)cc2)CCC1C(F)(F)F (stereo not given) was read as Eya2 inh 6.8%, GALK inh -0.4%, ClpP mod -2.5% and USP2a block 3.0%.
Cc1ccc(C)c(S(=O)(=O)N2CCN(CC(=O)NC(=O)NCc3ccccc3)CC2)c1 was read as Eya2 inh -12.4%, GALK inh 0.4%, ClpP mod -3.2% and USP2a block -5.8%.
Screening CCOC(=O)c1ccc2nc(Nc3nc4ccc(F)cc4s3)sc2c1 returned Eya2 inh 4.9%, GALK inh 0.8%, ClpP mod 15.8µM* and USP2a block 1.3%.

Source: PubChem (National Center for Advancing Translational Sciences (NCATS))
